The record followed here is PubChem BioAssay (NCI).

Among the test systems are NCI-H23 lung; NCI-H226 lung; NCI-H322M lung; HOP-62 NSCLC; NCI-H460 lung; HOP-92 NSCLC; NCI-H522 lung; A549/ATCC NSCLC; 786-0 renal; COLO 205 colon.
Holding throughout (assay): NCI-60 one-dose screen, 48 h (100 = growth as untreated, 0 = no growth, -100 = all killed)
What all share (settings): 10 µM

Molecules are shown by their SMILES. The panel holds about 83,000 compounds, 20% with a hit somewhere; the sample as a whole holds those more often.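 Values shown are percent growth following 48 h exposure of cells in 96-well plates to a single concentration of compound; below 10 was considered active.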 A number with no mark means an inactive call. Calls of active or inactive are those of the source.

Regarding `CCCCCCCOc1cccc(/C=C2/C(=O)N=C3SCCCN32)c1`, the growth in the experiment with NCI-H23 lung is 70.7%; with NCI-H226 lung, 64.5%; in the experiment on NCI-H322M lung, 89.1%; in the experiment with HOP-62 NSCLC, 85.7%; with NCI-H460 lung, 82%; in the experiment on HOP-92 NSCLC it was 62.8%. In addition, the growth is 23.6% in the experiment on NCI-H522 lung, 94.9% in the experiment on A549/ATCC NSCLC, 80.4% in the experiment on 786-0 renal and 81.2% in the experiment on COLO 205 colon.
Regarding `COc1ccc(/C(CS(=O)(=O)c2ccccc2)=N\O)cc1`, the growth was 105% in the experiment with NCI-H23 lung; 89.1% in the experiment with NCI-H226 lung; 108% in the experiment with NCI-H322M lung; 109% in the experiment with HOP-62 NSCLC; 109% in the experiment with NCI-H460 lung; 109% in the experiment with HOP-92 NSCLC. Besides, the growth was 97.3% with NCI-H522 lung, 92.1% with A549/ATCC NSCLC, 104% in the experiment with 786-0 renal and 114% in the experiment on COLO 205 colon.
`O=C(Nc1cccc(-c2nc3ccccc3[nH]2)c1)c1cccc(NC(=O)c2ccco2)c1`: the growth in the experiment on NCI-H23 lung was 98%; in the experiment on NCI-H226 lung, 90.1%; in the experiment on NCI-H322M lung, 94.1%; in the experiment with HOP-62 NSCLC it was 73.2%; in the experiment with NCI-H460 lung, 91.6%; in the experiment on HOP-92 NSCLC, 38.8%. Besides, the growth in the experiment with NCI-H522 lung was 98.5%; with A549/ATCC NSCLC, 82.7%; with 786-0 renal, 67%; in the experiment with COLO 205 colon it was 31.4%.
On to `O=CNc1c(Cl)cc2c(c1Cl)Cc1cc([N+](=O)[O-])ccc1-2`, for which the growth in the experiment on NCI-H23 lung is 58.3%; with NCI-H226 lung, 90.1%; with NCI-H322M lung, 78%; in the experiment with HOP-62 NSCLC, 67.6%; with NCI-H460 lung, 31.4%; with HOP-92 NSCLC, 60.6%. For the same compound, the growth in the experiment with NCI-H522 lung was 44.7%; with A549/ATCC NSCLC, 38.4%; in the experiment on 786-0 renal, 109%; in the experiment with COLO 205 colon, 34.4%.
In the case of `O=C(COCc1c(-c2ccccc2)no[n+]1[O-])Nc1nc(-c2ccc(Cl)cc2)cs1`, the growth was 93.6% in the experiment with NCI-H23 lung; 90.4% in the experiment with NCI-H226 lung; 104% in the experiment on NCI-H322M lung; 96.5% with HOP-62 NSCLC; 106% in the experiment with NCI-H460 lung; 86.8% with HOP-92 NSCLC. In addition, the growth in the experiment with NCI-H522 lung is 81.1%; in the experiment with A549/ATCC NSCLC, 105%; in the experiment on 786-0 renal, 120%; in the experiment with COLO 205 colon it was 113%.
Regarding `CCOc1ccc(-n2cc(-c3ccc(N(C)C)cc3)[n+]3c2CCCCC3)cc1`, the growth in the experiment on NCI-H23 lung is 0.183% (active); with NCI-H226 lung, 18.6%; in the experiment with NCI-H322M lung, 45.3%; in the experiment on HOP-62 NSCLC, 3.02% (active); with NCI-H460 lung, 5.52% (active); in the experiment with HOP-92 NSCLC it was -8.52% (active). In addition, the growth is -0.392% (active) with NCI-H522 lung, 22.4% in the experiment with A549/ATCC NSCLC, 20.7% in the experiment on 786-0 renal and -68.6% (active) with COLO 205 colon.
With `COc1ccc(CSc2nc3cc(OC)c(OC)cc3c(=O)n2-c2ccc(OC)cc2OC)cc1`, the growth in the experiment with NCI-H23 lung was 78.3%; with NCI-H226 lung it was 78.4%; with NCI-H322M lung, 80.6%; with HOP-62 NSCLC, 101%; with NCI-H460 lung it was 90.6%; in the experiment with HOP-92 NSCLC it was 75.5%. Besides, the growth with NCI-H522 lung was 68.6%; in the experiment on A549/ATCC NSCLC, 80.8%; in the experiment with 786-0 renal it was 95.7%; in the experiment on COLO 205 colon, 101%.
Consider `CCCCOCC(=O)NC(NP(=O)(N(C)C)N(C)C)C(Cl)(Cl)Cl` (stereo not given), for which the growth with NCI-H23 lung was 101%; with NCI-H226 lung it was 109%; with NCI-H322M lung it was 127%; with HOP-62 NSCLC, 81.2%; with NCI-H460 lung it was 110%; in the experiment on HOP-92 NSCLC, 97.7%. Besides, the growth in the experiment with NCI-H522 lung was 107%; in the experiment on A549/ATCC NSCLC, 102%; in the experiment with 786-0 renal, 92.5%; in the experiment on COLO 205 colon, 109%.
Consider `Cn1cnc([N+](=O)[O-])c1/C=C1\Oc2ccc(Cl)cc2C1=O`, for which the growth is 93.9% with NCI-H23 lung; 94.8% with NCI-H226 lung; 91% in the experiment on NCI-H322M lung; 93.5% with HOP-62 NSCLC; 99.4% with NCI-H460 lung; 94% in the experiment with HOP-92 NSCLC. The growth in the experiment with NCI-H522 lung is 52.8%; with A549/ATCC NSCLC, 98.4%; with 786-0 renal, 91.9%; in the experiment with COLO 205 colon it was 100%.
For `COC(=O)[C@]12CC[C@@H](C)[C@H](C)[C@@H]1C1=CC[C@@H]3[C@@]4(C)C/C(=N\O)[C@H](O)[C@@]5(C)COC(=C45)C[C@@]3(C)[C@]1(C)CC2`, the growth in the experiment on NCI-H23 lung is -75.7% (active); in the experiment on NCI-H226 lung, -76.7% (active); in the experiment on NCI-H322M lung, -77.2% (active); with HOP-62 NSCLC, -96.7% (active); in the experiment with NCI-H460 lung, -76.5% (active); with HOP-92 NSCLC, -79% (active). Also, the growth with NCI-H522 lung is -84.7% (active); with A549/ATCC NSCLC, -90.6% (active); in the experiment on 786-0 renal it was -81% (active); with COLO 205 colon, -91.9% (active).
For the compound `CS(=O)(=O)Nc1ccc(OCc2nnc(-c3ccc(Cl)cc3)o2)c(F)c1`, the growth is 93.6% in the experiment with NCI-H23 lung; 86.2% with NCI-H226 lung; 109% in the experiment with NCI-H322M lung; 87.2% with HOP-62 NSCLC; 98.9% with NCI-H460 lung; 88.3% in the experiment with HOP-92 NSCLC. In addition, the growth with NCI-H522 lung was 94.8%; in the experiment on A549/ATCC NSCLC it was 90.2%; with 786-0 renal, 89.4%; in the experiment with COLO 205 colon, 110%.
Take `C=CCc1cc(Nc2c3ccc(Cl)cc3nc3ccc(OC)cc23)cc(CN(CC)CC)c1O`: the growth in the experiment on NCI-H23 lung is -0.558% (active); in the experiment on NCI-H226 lung, 26.3%; in the experiment on NCI-H322M lung it was 49.5%; in the experiment on HOP-62 NSCLC it was 9.37% (active); in the experiment with NCI-H460 lung, 4.5% (active); in the experiment with HOP-92 NSCLC, -20.5% (active). For the same compound, the growth in the experiment on NCI-H522 lung was -5.89% (active); in the experiment on A549/ATCC NSCLC, 13.3%; with 786-0 renal, 12.3%; in the experiment with COLO 205 colon, -83.9% (active).
For `O=S(=O)(NC1c2ccccc2Oc2ccccc21)c1ccccc1`, the growth with NCI-H23 lung is 98%; in the experiment on NCI-H226 lung, 95.3%; in the experiment on NCI-H322M lung, 91.6%; with HOP-62 NSCLC, 90.1%; in the experiment with NCI-H460 lung, 107%; with HOP-92 NSCLC, 63.8%. Further, the growth in the experiment on NCI-H522 lung was 31.3%; in the experiment with A549/ATCC NSCLC, 98.4%; with 786-0 renal, 82.1%; in the experiment on COLO 205 colon it was 95.6%.
